Pf apPOL block – Pf-apPOL inhibitors, biochemical, fluorescence. inhibition, % at 10 µM. AID 1794808, 2022. Plasmodium falciparum apicoplast DNA polymerase (apPOL). actives 0.25% (n = 210,000). Recombinant Pf-apPOL, molecular beacon fluorescence, 1.5 h
mHTT CaM bind – mutant huntingtin-calmodulin interaction inhibitors – biochemical, AlphaScreen, primary screen; P42858; AID 1671202, 2021; AlphaScreen His-mHTT/GST-CaM binding, luminescence; inhibition, % at 15 µM; actives 3.6% (n = 190,000)
Numbers stand for hits; . = inactive; / = not tested or not shown. Compounds with a hit are over-represented: about 3.6% of the library has one in this group of screens. Rule as the data show it: active = inhibition above about 50%; inactive = the rest.

SMILES	Pf apPOL block	mHTT CaM bind
COc1cc(O)c(C(CCN2CCCC2)c2ccc(N(C)C)cc2)c(OC)c1 (stereo not given)	.	60
CCOC(=O)c1ccc(OCC2c3cc(OC)c(OC)cc3CCN2C(=O)C(CC)CC)cc1 (stereo not given)	.	.
O=C(Nc1nc2c(s1)CN(C(=O)c1cnn(-c3ccccc3)n1)CC2)c1ccco1	.	53
COc1cc(/C=C2\C(=O)NC(=O)N(c3cccc(C)c3)C2=O)cc(OC)c1O	.	.
COc1ccc(N=C2C(=O)Nc3ccc(C)c(Br)c32)cc1	.	64
CCO/C=C1\c2cc([N+](=O)[O-])ccc2-c2c1cc([N+](=O)[O-])cc2[N+](=O)[O-]	.	74
Cc1ccc(NC(=O)N2CCCC(CC(=O)N3CCN(c4ccccc4)CC3)C2)cc1 (stereo not given)	.	.
Cn1c(C(=O)NCCCN2CCCCC2)cc2c1CCN(Cc1cccc(F)c1)C2	.	83
CC(=O)N1CCN(c2ccc(C)cc2C)C(=O)C1C (stereo not given)	.	.
O=C(CCc1ccccc1)N1CCc2c(nc3cc(-c4ccccc4)[nH]n3c2=O)C1	.	71.7
COc1ccc(-c2csc(/C(C#N)=C/c3ccc(O)c(O)c3)n2)cc1OC	.	81
NC(=O)c1ccc(NS(=O)(=O)c2ccccc2[N+](=O)[O-])cc1	.	.
Cn1c(N2CCC(C(=O)NCc3ccccn3)CC2)cc(=O)n(C)c1=O	.	70
CCCN1CCC(=O)N([C@H](CSc2ccc(C)cc2)c2ccccc2)CC1	.	.
COc1ccc(CCC(C)NCc2ccccc2OC)cc1 (stereo not given)	.	.
OC(CNCc1ccc2c(c1)OCO2)CSc1ccccc1 (stereo not given)	.	/
O=C(NCc1ccc(F)c(Cl)c1)C1CCCN(c2nccnc2Oc2ccccc2)C1 (stereo not given)	.	.
COC(=O)c1cc(NC(=O)C23CCC(C)(C(=O)C2=O)C3(C)C)cc(C(=O)OC)c1 (stereo not given)	.	.
Cc1ccccc1N=CC1=C(O)CC(C)(C)CC1=O	.	.
COc1ccc(C2=C/C(=C3/c4ccccc4-c4ncccc43)C(=O)O2)c(OC)c1	.	.
CC(=O)N1CCc2cc(Br)cc(S(=O)(=O)NCCc3ccc(C)cc3)c21	.	.
CS(=O)(=O)Nc1cccc2cccnc12	.	.
O=C(c1ccc(C(F)(F)F)cc1)N1CCC(n2c(-c3ccco3)nc3cccnc32)C1 (stereo not given)	.	91
CCOC(=O)N1CCC2(CC1)N=C(c1ccccc1)CC(c1cc(Cl)ccc1O)N2 (stereo not given)	.	.
Cc1ccc(-n2cnc3cc(C(=O)NCc4ccco4)ccc32)c(C)c1	.	.
SMILES	Pf apPOL block	mHTT CaM bind
Cc1ccc(F)cc1S(=O)(=O)NCCC1CCN(C(=O)c2ccc(F)cc2)CC1	.	.
O=C(Cc1csc(NC(=O)c2cnccn2)n1)Nc1nc2ccccc2s1	.	80.5
Cc1ccc(C)n1-c1ccc(Cl)c(C(=O)NN)c1	.	.
CC(=O)Nc1ccccc1/C=C/c1ccc2cccc(O)c2n1	.	.
O=C(COc1ccc(Cl)cc1Cl)Nc1nnc(COc2ccccc2)o1	.	97.3
COc1ccc(-c2cc(-c3cc(OC)ccc3O)[nH]n2)cc1	.	72
COc1ccc(/C=C2/SC(=Nc3ccccc3Cl)NC2=O)cc1	.	.
CC(C)c1ccc(/C=C/C(=O)Nc2nc3ccc(S(C)(=O)=O)cc3s2)cc1	.	.
CSc1ccccc1C(=O)N(Cc1ccsc1)CC(F)(F)F	.	.
O=S(=O)(Nc1cccc2cccnc12)c1ccccc1	.	74
COc1ccc(C2=C/C(=C\c3cccs3)C(=O)O2)cc1	.	.
CC(=O)N1CCC(n2c(C)nc(C(=O)NC3CC3)c2C)CC1	.	.
O=C1CSC(c2cc3c(cc2[N+](=O)[O-])OCO3)N1c1ccccc1F (stereo not given)	.	.
O=[N+]([O-])c1cccc(S(=O)(=O)C=C(Cl)Cl)c1	/	63
CC(=O)c1cccc(Nc2nc(-c3ccccn3)cs2)c1	.	86
COc1cc(C)c(C)cc1S(=O)(=O)Nc1cccc(-c2ccc(N3CCCC3)nn2)c1	.	76.6
O=C(c1cc2sccc2n1Cc1ccccc1F)N1CCOCC1	.	.
CCc1c(C)sc(NC(=O)c2cnn3c(C(F)(F)F)cc(-c4ccccc4)nc23)c1C(N)=O	.	.
COc1cc(C=C2Oc3c(ccc4c3CN(Cc3ccccn3)CO4)C2=O)cc(OC)c1OC	.	100.3
CCOC(=O)c1cc2cccc(OC)c2oc1=O	.	.
COc1cccc(N2CCN(C(=O)c3cccc(Cl)c3)C(C)C2=O)c1 (stereo not given)	.	.
O=C(Cc1ccccc1)NCc1cccc(CNC(=O)Cc2ccccc2)c1	.	.
COc1ccc2c(c1)N1CCN(Cc3ccc(F)cc3)CC1C(C(=O)NC1CC1)C2 (stereo not given)	.	93.2
Cc1nnc(NC(=O)C2CC=CCC2C(=O)O)s1 (stereo not given)	.	.
CCOc1nn(CC)cc1C(=O)N1CCN(c2cccc(Cl)c2)CC1	.	91
SMILES	Pf apPOL block	mHTT CaM bind
CC12CCC(CC1N)C2 (stereo not given)	.	54
CC1CCC(C(=O)NC2CCc3[nH]c4ccc(Br)cc4c3C2)CC1 (stereo not given)	.	97
COCc1[nH]nc2c1C(c1ccc(OC)c(OC)c1)C(C#N)=C(N)O2 (stereo not given)	.	.
COc1cc([N+](=O)[O-])ccc1NC(=O)c1ccc(=O)n(Cc2ccccc2F)c1	.	.
CN1C(=O)C2CCCCN2c2ccc(C(=O)NCc3ccccc3)cc21 (stereo not given)	.	.
O=C(O)[C@@H]1CC=C[C@@H]2CCN(C3CCCCC3)C(=O)[C@@H]21	.	.
C#CCOCC1CCCN(S(=O)(=O)c2ccc(C(C)=O)cc2)C1 (stereo not given)	.	.
CCOc1ccccc1NC(=O)c1c(NCc2cccnc2)sc2c1CCC(C)C2 (stereo not given)	.	.
Cc1ccccc1C(=O)CC(=O)c1ccccc1O	.	50
COc1ccc(CC(C)(O)CNC(=O)c2ccc3c(c2)OCO3)cc1 (stereo not given)	.	.
CN1CCCc2cc(CCNC(=O)C(=O)NCc3cccs3)ccc21	.	.
CCOc1cc(-c2ccc(O)c(O)c2)cc(=O)c2c(C)oc(C)c12	.	.
Cc1ccc(NC(NC(=O)c2cccnc2)C(Cl)(Cl)Cl)c(C)c1 (stereo not given)	.	.
CC(C)(O)c1ccc(-c2ccccc2)cc1	.	.
O=C1NC(c2ccc(Br)cc2)=C(c2ccccc2)C1=O	.	53
CC(=O)N1CCc2cc(Br)cc(S(=O)(=O)NCCc3cccc(C)c3)c21	.	55.0
Cc1ccc(C2=NN(C(=O)CN3CCOCC3)C(c3ccccc3Cl)C2)cc1C (stereo not given)	.	.
Brc1csc(CN2CCc3nc(N4CCOCC4)ncc3C2)c1	.	56.5
O=C(Nc1ccc2nn(-c3cccc(Cl)c3)nc2c1)c1ccccc1	.	.
Cc1nnc(C)c2c(C)n(-c3ccc4ncccc4c3)c(C)c12	.	.
COc1ccc(-c2ccc(CN3C(C(C)C)C(=O)N(Cc4cn(CCC5OCCO5)nn4)CCS3(=O)=O)cc2)cc1OC (stereo not given)	.	.

Compound activity (PubChem BioAssay)
